In PubChem BioAssay (NCI) one finds growth data, which are given here for 28 compounds.

The panel holds about 83,000 compounds, 20% with a hit somewhere; the sample as a whole holds those more often.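 Testing used 96-well plates and a 48-hour single-concentration exposure. Example: -40 means 40% of the starting cells died.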 Values without a mark were called inactive. Activity calls are given as the source filed them. The calls were made as follows: active = growth percent below 10; inactive = the rest.

Test in all cases: NCI-60 one-dose screen, 48 h (100 = growth as untreated, 0 = no growth, -100 = all killed)
Conditions in all cases: 10 µM unless noted

The test system of experiment [1] is HCT-15 colon.
Experiment [2] has as its system HT29 colon.
Experiment [3] relates to SNB-75 CNS.
Experiment [4] deals with SNB-19 CNS.
Experiment [5] concerns U251 CNS.
In experiment [6] the test system is PC-3 prostate.
Experiment [7] has as its system UACC-62 melanoma.
Experiment [8] concerns LOX IMVI melanoma.
The test system of experiment [9] is SK-MEL-28 melanoma.
Experiment [10] deals with SK-MEL-5 melanoma.

With `COc1ccc(NC(=O)c2ccc(Nc3ncnc4c3cnn4-c3cccc(F)c3)cc2)cc1`, the growth in experiment [1] was 102%; in experiment [2], 104%; in experiment [3] it was 93.9%; in [4] it was 94.7%; in [5] it was 103%; in [6], 96.3%. Also, the growth in [7] is 94.8%; in [8] it was 96%; in experiment [9], 113%.
For `COC12C=C/C(=C(/C(=O)OCc3csc(SC)n3)C(=O)CCCCCCCCC3(OC)C=C/C(=C(/C(=O)OCc4cnc(SC)s4)C(=O)CCCCCCCC1)O3)O2` (configuration not stated), the growth was 76.8% in experiment [1]; 27.5% in experiment [2]; 98.3% in [3]; 47.3% in [4]; 27.4% in [6]; 11.3% in experiment [10]. Moreover, the results for the growth in [7], in experiment [8] and in experiment [9] were 6.98% (active), -22.9% (active) and 36.3%, respectively.
Take `CN1CCN(c2ccc(NC3=CC(=O)c4ncncc4C3=O)cc2)CC1`: the growth in experiment [1] is -71.7% (active); in experiment [2] it was -29% (active); in [3], -94.7% (active); in experiment [4] it was -91.9% (active); in experiment [6], -8.86% (active); in experiment [10] it was -94% (active). The growth is -89.8% (active) in experiment [7], -63.8% (active) in experiment [8] and -75.3% (active) in [9].
In the case of `Nc1cccc(-c2ccc(COc3ccc(CC4SC(=O)NC4=O)cc3)cc2)c1` (configuration not stated), the growth was 34.3% in [1]; 100% in experiment [2]; 54.4% in experiment [3]; 69.3% in [4]; 45.9% in [5]; 59.7% in [6]. For the same compound, the growth is 55.4% in [7], 57.5% in experiment [8] and 55.9% in experiment [9].
Consider `Cc1c2ccccc2nc2cc3c(cc12)[C@H]1CC[C@]2(C)C(=O)CC[C@H]2[C@@H]1CC3`, for which the growth was 90.3% in experiment [1]; 99.9% in experiment [2]; 66.4% in [3]; 84.9% in experiment [4]; 80.6% in experiment [6]; 88.8% in experiment [10]. Besides, the growth in [7] was 88.1%; in experiment [8], 97.8%; in experiment [9] it was 111%.
Turning to `Nc1cc(C(=O)O)cc(-n2c(O)c(C=C3N=c4ccccc4=N3)sc2=S)c1`, the growth in experiment [1] was 103%; in experiment [2], 108%; in experiment [3], 80.7%; in experiment [4], 103%; in [6], 92.4%; in [10], 97.9%. The figures for the growth in [7], in experiment [8] and in experiment [9] were 86.7%, 95.8% and 104%, respectively.
In the case of `COCCn1cc(-c2nc(-c3c[nH]c4ncccc34)cs2)c2ccccc21`, the growth is 20.3% in experiment [1]; 50.2% in experiment [2]; 47.2% in experiment [3]; 88.6% in [4]; 33.2% in experiment [6]; 34.3% in [10]. The figures for the growth in experiment [7], in experiment [8] and in experiment [9] were 64.4%, 66.9% and 89.4%, respectively.
For `O=c1oc2c(cnc3ccccc32)cc1-c1cccc(Cl)c1`, the growth is 101% in experiment [1]; 108% in experiment [2]; 95.6% in experiment [3]; 98.5% in [4]; 97.7% in [6]; 107% in experiment [10]. Also, the growth in [7] was 96.1%; in [8], 102%; in [9], 105%.
`O=C(/C=C/C12c3ccccc3C(c3ccccc31)C1C(=O)NC(=O)C12)c1ccc(Cl)cc1Cl` (configuration not stated): the growth is 11% in experiment [1]; 1.07% (active) in [2]; 25.1% in experiment [3]; 27% in [4]; 15.6% in [6]; 36.8% in experiment [10]. Besides, the growth is 12.5% in experiment [7], -25.6% (active) in experiment [8] and 4.9% (active) in experiment [9].
`Cc1cccc(N=Nc2cccc(C)c2)c1`: the growth is 96.3% in [1]; 102% in experiment [2]; 132% in [3]; 92.4% in experiment [4]; 104% in [6]; 105% in experiment [10]. Also, the results for the growth in experiment [7], in experiment [8] and in experiment [9] were 92.8%, 105% and 107%, respectively.
Turning to `C=CCn1cc(-c2nc3ccccc3s2)c2cc(-c3ccc4c5c(cccc35)C(=O)N(CCO)C4=O)ccc21`, the growth in [1] is 94.3%; in experiment [2] it was 98.2%; in experiment [3], 98.9%; in experiment [4], 93.1%; in experiment [5] it was 97.2%; in [6], 83.7%. Moreover, the growth in experiment [7] was 94.9%; in [8] it was 95.4%; in [9], 110%.
Take `O=C(O)c1cn(C2CC2)c2cc(N3CCN(C(=O)N4CCOCC4)CC3)c(F)cc2c1=O`: the growth in [1] is 103%; in [2], 102%; in experiment [3], 98.1%; in experiment [4], 105%; in experiment [5] it was 103%; in [6], 91.9%. Besides, the values for the growth in [7], in experiment [8] and in experiment [9] were 97.3%, 87.1% and 104%, respectively.
In the case of `O=C(CN1C(=O)S/C(=C\C(Cl)=C\c2ccccc2)C1=O)NC1CCS(=O)(=O)C1` (configuration not stated), the growth is 15.7% in experiment [1]; 53.5% in [2]; 57.8% in experiment [3]; 86.8% in experiment [4]; 80.9% in [6]; 84.5% in experiment [10]. Besides, the growth in [7] was 72.1%; in experiment [8], 14.2%; in experiment [9], 74.9%.
In the case of `CN1CCOCCN(C)Cc2ccc3ccc(cc3c2)CN(C)CCOCCN(C)Cc2ccc3ccc(cc3c2)C1`, the growth is 73.2% in experiment [1]; 7.33% (active) in [2]; 78.3% in experiment [3]; 86.5% in experiment [4]; 55.5% in experiment [6]; 99.4% in experiment [10]. Besides, the values for the growth in experiment [7], in [8] and in [9] were 104%, 93.8% and 105%, respectively.
As for `C=CN(C(=O)N1CCN(c2cc3c(cc2F)c(=O)c(C(=O)O)cn3C2CC2)CC1)c1nc(-c2ccc(Cl)cc2)cs1`, the growth in [1] is 24.6%; in experiment [2], 40.2%; in experiment [3], 80%; in experiment [4], 59.5%; in experiment [5], 23.6%; in experiment [6] it was 40.3%. The growth was 60.3% in [7], 28.6% in [8] and 62% in experiment [9].
For `COC(=O)c1c2c(c(C)[n+]([O-])c1C)C(=O)C(NCc1ccccc1)=CC2=O`, the growth was 5.71% (active) in experiment [1]; 12.7% in experiment [2]; 125% in experiment [3]; 7.59% (active) in experiment [4]; 8.92% (active) in experiment [6]; -84.9% (active) in experiment [10]. Moreover, the growth in experiment [7] is -16.6% (active); in experiment [8], 8.65% (active); in experiment [9] it was 61.3%.
For the compound `CC(C)NS(=O)(=O)/N=C1\NC(=O)NC1=C(Cl)Cl`, the growth was 86.3% in experiment [1]; 99% in [2]; 104% in experiment [3]; 94.3% in [4]; 94.5% in experiment [6]; 92.8% in experiment [10]. Also, the values for the growth in experiment [7], in experiment [8] and in experiment [9] were 84.5%, 94.8% and 108%, respectively.
Regarding `CCOC(=O)c1[nH]cc2c1CCc1sc(Nc3ccccn3)nc1-2`, the growth was 67.2% in experiment [1]; 77% in [2]; 82.2% in [3]; 85.2% in experiment [4]; 56.7% in experiment [6]; 63.5% in [10]. In addition, the growth in experiment [7] was 86.5%; in [8], 81.7%; in experiment [9], 103%.
For `Cc1nc(N/N=C/c2cn(-c3ccccc3)nc2-c2cc3ccccc3oc2=O)sc1N=Nc1ccccc1`, the growth is 56.1% in experiment [1]; 85.2% in experiment [2]; 50.4% in experiment [3]; 91.9% in experiment [4]; 93.1% in experiment [5]; 85.8% in [6]. Besides, the values for the growth in [7], in [8] and in [9] were 71%, 89.5% and 87.6%, respectively.
`COc1cc(/C=C/C(=O)c2cccc(-n3cc(-c4ccc(Cl)cc4)[nH]c3=O)c2)ccc1O`: the growth in experiment [1] is 37.8%; in experiment [2], 27%; in experiment [3], 50.3%; in experiment [4], 94.9%; in experiment [6], 34.2%; in experiment [10], 68.1%. In addition, the growth in experiment [7] is 64.3%; in [8] it was 13.1%; in experiment [9] it was 58.6%.
Take `O=C1NC(=O)C(c2coc3cc(Br)ccc23)=C1c1c[nH]c2ccccc12`: the growth in experiment [1] is 25%; in experiment [2], 20.6%; in [3], -2.44% (active); in experiment [4], 58%; in experiment [6], 67.2%; in [10] it was 80.7%. Further, the growth is 35.6% in [7], 44% in [8] and 71.5% in experiment [9].
Turning to `CC[C@H](Nc1nc(N)nc(C)c1C#N)c1nc2cccc(CN(C)c3ncc(C(=O)NO)cn3)c2c(=O)n1-c1ccccc1`, the growth in experiment [1] is 42.8%; in experiment [2], -18.4% (active); in experiment [3], 29.1%; in [4] it was 11%; in experiment [5] it was -69.6% (active); in [6], 14.6%. The growth in [7] is -80% (active); in experiment [8], -86.6% (active); in experiment [9], 6.03% (active).
With `COc1ccc(/C=N/Nc2c3ccccc3nc3ccccc23)cc1`, the growth is 92.6% in [1]; 93.9% in experiment [2]; 93.4% in [3]; 92.4% in experiment [4]; 93.4% in experiment [5]; 83.1% in experiment [6]. Further, the growth in experiment [7] is 91.1%; in experiment [8], 92.9%; in experiment [9], 108%.
Consider `Cc1ccc(-c2nc(SCC(=O)N3CCN(c4cc5c(cc4F)c(=O)c(C(=O)O)cn5C4CC4)CC3)nc(Cl)c2C#N)cc1`, for which the growth was 99.8% in experiment [1]; 103% in [2]; 103% in experiment [3]; 94.7% in [4]; 106% in experiment [5]; 99.5% in experiment [6]. Besides, the growth in [7] is 94.7%; in experiment [8], 97.2%; in experiment [9], 106%.
Regarding `Cn1cc(-c2csc(-c3cn(C)c4ccccc34)n2)c2cnccc21`, the growth was -35.9% (active) in experiment [1]; 4.26% (active) in [2]; 104% in experiment [3]; 52.2% in experiment [4]; 54.8% in [6]; -76.2% (active) in experiment [10]. In addition, the growth in experiment [7] is 61.4%; in experiment [8], -87.5% (active); in experiment [9], -92.9% (active).
In the case of `N#Cc1ccc(/C=C/c2cn(-c3ccccc3)nc2-c2cccc([N+](=O)[O-])c2)cc1`, the growth is 65.4% in experiment [1]; 53.2% in [2]; 27.3% in experiment [3]; 21.6% in [4]; 44.3% in experiment [6]; 72.7% in experiment [10]. For the same compound, the growth is 77% in experiment [7], 77.4% in experiment [8] and 66.3% in experiment [9].
With `O=C(NCCCCCCNC(=O)OCc1ccc2c(Cl)cc(Cl)c(O)c2n1)OCc1ccc2c(Cl)cc(Cl)c(O)c2n1`, the growth in [1] is -29.1% (active); in experiment [2] it was -75% (active); in experiment [3], -96.2% (active); in experiment [4] it was 51.4%; in [5], -92.2% (active); in experiment [6] it was -46.2% (active). The growth in [7] was -94.3% (active); in experiment [8], -88.7% (active); in experiment [9], -89.8% (active).
For the compound `CCCCCCCCCCCCCCCCCCOc1ccccc1CC(=O)NCC[N+](C)(C)C`, the growth in experiment [1] was 87.4%; in [2], 12.5%; in [3], 22.9%; in experiment [4], 12.5%; in experiment [5] it was -58.5% (active); in experiment [6] it was -33% (active). Moreover, the growth was 42% in experiment [7], 33.4% in experiment [8] and 80.1% in experiment [9].
